Measured values taken from PubChem BioAssay (NCATS).
Records with an inconclusive call do not appear. Values without a mark were called inactive. Calls come from the whole dose curve; as a rule, active = well fitted inhibition curve with a large enough effect; inconclusive = small, poorly fitted or top-dose-only effect; inactive = no such curve, though single readings can be large or run the other way.
% is set by controls: 0 for no effect and ±100 for the full control effect.

Test: Primary qHTS for small molecule stabilizers of the endoplasmic reticulum resident proteome: Secreted ER Calcium Modulated Protein (SERCaMP) assay (AID 1508630)
Details: SH-SY5Y GLuc-SERCaMP (Gaussia luciferase released on ER calcium loss) secretion, thapsigargin, luminescence; series mostly up to 38.4 µM; activity change, negative = inhibition: at the top concentration
Procedure, shortened: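 The SH-SY5Y reporter protocol was run at 3 concentrations up to 38.3 uM (primary) or 11 concentrations (follow-up): 16 h compound, 100 nM thapsigargin for 4 h, then extracellular luciferase luminescence.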
For `C[C@@H](NCc1cc2ccccc2[nH]1)c1cccc2ccccc12`, the “activity change, negative = inhibition” value was 237%.
In the case of `CN(C)CCN1C(=O)c2cccc3cc(N)cc(c23)C1=O`, the “activity change, negative = inhibition” value is reported as 25.8%.
In the case of `CCCCC(=O)O[C@]1(C(=O)CO)[C@@H](C)C[C@H]2[C@@H]3CCC4=CC(=O)C=C[C@]4(C)[C@@]3(F)[C@@H](O)C[C@@]21C`, the “activity change, negative = inhibition” value is reported as 42.2%.
With `O=C1c2cccc(O)c2C(=O)c2c(O)cc(CO)cc21` the “activity change, negative = inhibition” value was 27.6%.
For `N[C@H]1CN(c2c(F)cc3c(=O)c(C(=O)O)cn(C4C[C@@H]4F)c3c2Cl)CC12CC2` (stereo partly specified), the “activity change, negative = inhibition” value was -2.46%.
With `CN1CCCN(C(=O)c2cccc(-c3ccc(C=C4C(=O)Nc5ccc(Cl)cc54)o3)c2)CC1` the “activity change, negative = inhibition” value was 319%.
In the case of `CC1(C)O[C@@H]2C[C@H]3[C@@H]4CCC5=CC(=O)C=C[C@]5(C)[C@@H]4[C@@H](O)C[C@]3(C)[C@]2(C(=O)CO)O1`, the “activity change, negative = inhibition” value is reported as -8.76%.
In the case of `O=c1[nH]c(=O)n([C@H]2C[C@@H](O)[C@@H](CO)O2)cc1C=CBr`, the “activity change, negative = inhibition” value is reported as 53.2%.
In the case of `Cc1ccccc1C(=O)Nc1ccc(C(=O)N2CCCC(O)c3cc(Cl)ccc32)c(C)c1` (stereo unspecified), the “activity change, negative = inhibition” value is reported as -6.16%.
In the case of `CCn1c(=O)c2c(nc(C=Cc3ccc(OC)c(OC)c3)n2C)n(CC)c1=O`, the “activity change, negative = inhibition” value is reported as 285%.
For `NC(=O)c1ncn([C@@H]2O[C@H](CO)[C@@H](O)[C@@H]2O)c1O`, the “activity change, negative = inhibition” value was 112%.
